Our source for the GI50 values is ChEMBL document CHEMBL1201862, “PubChem BioAssay data set” (2004).

Out of some 54,000 sequences screened, about 4,000 (7.4%) were called active. Cut-off read from the data, not from the text of the source: active = GI50 up to about 1.1 µM and inactive = higher. The list is a sample of the results. Results with a measured potency or affinity are listed apart.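 1) Cells in 96-well plates. 2) Compound, 48 h, 5 concentrations. 3) Linear interpolation between surrounding doses. 4) Unreached endpoint = highest concentration. GI50 is the concentration that inhibits growth by half.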

The experiment deals with SNB-75. Kind of experiment: NCI tumour cell line growth inhibition, 48 h.
Substance “[Bis(aminomethyl)pentamethylenesilane]tetrachloropaltinum(IV), CHEMBL2146204” returned a GI50 of 2.64 µM.

For the substance “[Bis(aminomethyl)diethylsilane]tetrachloroplatinum(IV), CHEMBL2146203”, the GI50 was 3.8 µM.

CISPLATIN, CHEMBL11359 yielded a GI50 of 2.84 µM.

Take “mu-(1,7-nanodiamine-N,N')bis-(cis-aminedichloroplatimum (II)), CHEMBL2146215”: the GI50 was determined as 12.4 µM.

For “cis-Bis[[(trimethylsilyl)methyl]amino]tetrachloroplatinum(IV), CHEMBL2146191”, the GI50 turned out to be 15 µM.

“[Bis(aminomethyl)ethylmethylsilane]tetrachloroplatinum(IV), CHEMBL2146192” yielded a GI50 of 3.53 µM.

Consider “[Bis(aminomethyl)dimethylsilane]tetrachloroplatinum(IV), CHEMBL2146190”, for which the GI50 came to 11.5 µM.

As for “[Bis(aminomethyl)pentamethylenesilane]dichloropaltinum(II), CHEMBL2146202”, the GI50 is 2.9 µM.

For “[Bis(aminomethyl)tetramethylenesilane]dichloropaltinum(II), CHEMBL2146205”, the GI50 came out at 29.5 µM.

In turn, “[Bis(aminomethyl)dimethylsilane]dichloroplatinum (II), CHEMBL2146201” showed a GI50 of 9.23 µM.

The substance “[Bis(aminomethyl)tetramethylenesilane]tetrachloropaltinum(IV), CHEMBL2146189” gave a GI50 of 5.7 µM.
